High-throughput results: PubChem BioAssay, several laboratories
CYP2C9 act: human CYP2C9 activators, primary screen, biochemical, luminescence; recombinant CYP2C9, luciferin-H conversion; active compounds read high; factor 1 = untreated enzyme, 0 = blocked; 96,000 tested, 1.4% active; Cytochrome P450 2C9 (Homo sapiens), P11712; activation factor at 5 µM;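 active means activation factor of 2 or more for CYP2C9 at a 5 µM dose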;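 further: 0 = sulfaphenazole-blocked wells and 1 = vehicle-only wells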
Target sequence (P11712 whole entry, looked up): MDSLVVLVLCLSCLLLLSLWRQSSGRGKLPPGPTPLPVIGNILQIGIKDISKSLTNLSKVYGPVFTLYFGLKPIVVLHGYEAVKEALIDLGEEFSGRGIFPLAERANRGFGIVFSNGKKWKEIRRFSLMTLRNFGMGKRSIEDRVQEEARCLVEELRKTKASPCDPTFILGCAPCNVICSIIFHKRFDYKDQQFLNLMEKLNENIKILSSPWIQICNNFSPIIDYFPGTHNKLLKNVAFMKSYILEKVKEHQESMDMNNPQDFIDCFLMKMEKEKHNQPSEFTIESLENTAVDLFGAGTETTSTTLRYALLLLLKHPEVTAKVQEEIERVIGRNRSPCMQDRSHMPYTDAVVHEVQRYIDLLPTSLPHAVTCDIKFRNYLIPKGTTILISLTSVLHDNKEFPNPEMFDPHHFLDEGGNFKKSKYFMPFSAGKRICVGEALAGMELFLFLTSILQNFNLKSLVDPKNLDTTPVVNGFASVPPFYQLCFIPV
CYP2C9 inh: blockers of cytochrome P450 2C9 activity – biochemical, luminescence, ADME assay, primary screen; 96,000 tested, 20% active; inhibition, % at 5 µM; CYP2C9 Supersomes, luciferin-H conversion;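 active means blocking of liver enzyme CYP2C9 beyond about 50% at 5 µM, limit read from the data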
CYP2C19 inh: blockers of cytochrome P450 2C19 activity – biochemical, luminescence, ADME assay, primary screen; P33261; CYP2C19 Supersomes, luciferin-H EGE luminescence, 30 min; inhibition, % at 5 µM; 96,000 tested, 21% active; AID 778, 2007;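 active means CYP2C19 inhibition above a set limit at 5 µM in the primary screen, cut at about 50% in these data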;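 further: plate controls were negative control wells for no effect and 2.5 mM tranylcypromine positive control for full effect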
CYP2C19 act: human CYP2C19 activators, primary screen, biochemical, luminescence | Cytochrome P450 2C19 (Homo sapiens), P33261 | recombinant CYP2C19, luciferin-H EGE luminescence; active compounds read high; 0 = fully inhibited enzyme, 1 = untreated enzyme | activation factor at 5 µM | 96,000 tested, under 10 active;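 active means activation factor of at least 2 at 5 µM in the primary screen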;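 further: 0 = wells with 2.5 mM tranylcypromine and 1 = vehicle-only wells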
cytoskel mod: modifiers of F-actin cytoskeleton organization, primary screen, imaging, HUVEC, phalloidin staining, high-content imaging. HUVEC TNFa F-actin phalloidin imaging. inhibition, % at 2 µM. 91,000 tested, 0.18% active. AID 836, 2007;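 active means inhibition above the batch mean plus 3 SD and confirmed as a hit by visual image inspection, cut at about 30% in these data, passing the limit was not always enough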
E-sel TNF inh: E-selectin induction blockers in HUVEC – imaging, immunofluorescence, high content, primary screen; HUVEC TNFa-induced E-selectin immunofluorescence; inhibition, % at 2 µM; 120,000 tested, 0.71% active;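 active means inhibition above the batch mean plus 3 SD, and confirmed as a hit on visual image review, cut at about 43% in these data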;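 further: 0% = TNF-stimulated DMSO wells and 100% = unstimulated control wells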
The depositor's hits bear a star; / = no result shown. This is a sample that favours compounds with a hit; in the whole collection about 22% have one here.

SMILES | CYP2C9 act | CYP2C9 inh | CYP2C19 inh | CYP2C19 act | cytoskel mod | E-sel TNF inh
COc1cccc(NC(=O)C2CCN(Cc3cnn(-c4ccccc4)c3-n3cccc3)CC2)c1 | 0.3 | 67* | 18 | 0.8 | 0 | -2
Cc1ccc(S(=O)(=O)N(CC(=O)N2CCC(C)CC2)c2ccccc2)cc1 | / | / | / | / | / | 14
COc1ccc2cc(C(c3nnnn3CC3CCCO3)N3CCOCC3)c(=O)[nH]c2c1 (stereo not given) | 1 | 2 | -4 | 1 | / | 13
CCCCNC(=O)c1onc(CSc2cc(C)cc(C)c2)c1C(=O)O | 0.3 | 73* | 25 | 0.8 | -16 | -6
O=C(NCC(=O)N(Cc1ccco1)C(C(=O)NC1CCCC1)c1cccnc1)c1cccs1 (stereo not given) | 0.1 | 86* | 17 | 0.8 | -8 | 9
CCNc1nc(NCC)nc(OCCNS(=O)(=O)c2cc(C)ccc2C)n1 | 1.3 | -34 | 89* | 0.1 | -14 | -16
CN(C)c1cccc(NC(=O)CCc2ccccc2)c1 | 0.7 | 34 | 95* | 0 | -5 | -6
O=C(Cn1ncc2c1-c1ccccc1OC2)Nc1cccc(Cl)c1 | 0.6 | 35 | 56* | 0.4 | 4 | /
Cc1nc2ccc(NC(=O)c3ccc(Cl)c(NC(=O)c4cccs4)c3)cc2s1 | 0.5 | 54* | 14 | 0.9 | 12 | 11
O=C(CCC(=O)OC(C(=O)c1ccccc1)c1ccccc1)Nc1ccccc1 (stereo not given) | 1.1 | -11 | 5 | 1 | 15 | 2
COc1ccc(Cl)cc1N(CC(=O)Nc1ccccc1C(=O)NCc1ccco1)S(C)(=O)=O | 0.5 | 51* | 46 | 0.5 | 2 | 15
O=C(CSc1ncn(-c2ccccc2)n1)Nc1nc2ccccc2s1 | 0.4 | 65* | 65* | 0.4 | 4 | -4
O=C(Cn1c(=O)n(Cc2ccc3c(c2)OCO3)c(=O)c2ccccc21)N1CCCc2ccccc21 | / | / | / | / | -1 | 6
C/C(=N\NC(=O)c1ccccc1O)c1ccc(Br)s1 | / | / | / | / | / | -8
Cc1nc(SCC(=O)c2ccc(F)cc2)n[nH]1 | 0.3 | 71* | 58* | 0.4 | / | /
O=C(Nc1nc(-c2cccnc2)cs1)c1ccccc1[N+](=O)[O-] | / | / | / | / | / | -12
c1ccc(-n2nnnc2NCCCN2CCOCC2)cc1 | 1.2 | -25 | 27 | 0.7 | -5 | -8
Cc1nn(C)c(Nc2ccc(Br)cc2)c1Br | / | / | / | / | / | -56
Cc1cc(N2C(=O)C(=O)/C(=C(/O)c3ccccc3)C2c2cccs2)no1 (stereo not given) | 0.3 | 71* | 0 | 1 | -5 | 29
CN(CCNC(=O)CN1CCN(Cc2ccccc2Cl)C1=O)Cc1ccccc1 | 0.7 | 29 | 40 | 0.6 | -18 | -2
Cc1ccccc1OC(C)C(=O)NC1CCCC1 (stereo not given) | 0.6 | 42 | 74* | 0.3 | 16 | 12
O=C(Cc1ccccc1)Nc1ccc(N2CCCC2)cc1 | 0.9 | 14 | 24 | 0.8 | 9 | 4
N#C/C(=C\c1cn[nH]c1-c1ccccc1)C(=O)NC1CCCCCC1 | 2* | -98 | -3 | 1 | / | -25
c1ccc(CCNc2nc3ccccc3s2)cc1 | 0.2 | 82* | 97* | 0 | / | 4
O=C(CSc1nnc(-c2ccncc2)n1CC1CCCO1)Nc1nccs1 (stereo not given) | / | / | / | / | -12 | 2
SMILES | CYP2C9 act | CYP2C9 inh | CYP2C19 inh | CYP2C19 act | cytoskel mod | E-sel TNF inh
Cc1cc(C(=O)NCc2cccnc2)n(-c2ccccc2)n1 | 0.8 | 20 | 60* | 0.4 | -3 | /
CCOC(=O)C1CCN(c2nc3cc(OC)ccc3cc2C#N)CC1 | 0 | 96* | 96* | 0 | 4 | -10
Cc1ccc(N(CC(=O)Nc2ccccc2C(=O)NCc2ccco2)S(=O)(=O)c2ccccc2)cc1C | 0 | 98* | 92* | 0.1 | -1 | -4
CCC1Oc2ccc(C)cc2N(CC(=O)NCc2cc(OC)ccc2OC)C1=O (stereo not given) | 0.8 | 16 | 73* | 0.3 | / | -7
CCOC(=O)C1C(=O)NC(c2ccccc2)=NC1c1ccc(OC)cc1 (stereo not given) | / | / | / | / | / | -17
Cc1cc(C)cc(NC(=O)COC(=O)CCc2ccc(S(=O)(=O)N3CCOCC3)cc2)c1 | / | / | / | / | / | 4
Cc1cc(C)nc(Sc2ncnc3c2oc2ccccc23)n1 | 1.3 | -25 | 58* | 0.4 | 10 | -8
O=[N+]([O-])c1c(C(Cl)Cl)nn(-c2ccccc2)c1N1CCCC1 | 0.6 | 38 | 56* | 0.4 | 19 | 4
O=C(NC(=S)N(Cc1ccccc1)Cc1ccccc1)c1ccccc1F | 0.5 | 53* | 22 | 0.8 | 18 | -22
COc1ccc(-c2nnc(N(C)C(=O)c3ccno3)s2)cc1 | / | / | / | / | -1 | -4
Cc1ccc(NC(=O)CCC(=O)NNC(=O)c2cccc([N+](=O)[O-])c2)cc1C | 1 | 4 | -3 | 1 | 0 | 48
CCOc1ccc(-n2cc(C(=O)Nc3cccc(Cl)c3)c3cc(OC)c(OC)cc3c2=O)cc1 | 0.4 | 59* | 36 | 0.6 | / | -3
Cc1cc(NC(=O)c2cc3n(n2)C(C(F)(F)F)CC(c2ccc(Cl)c(Cl)c2)N3)no1 (stereo not given) | 0.9 | 15 | -11 | 1.1 | / | -45
CCNc1nc(NC(C)C)nc(N(C#N)CCOc2ccc(Cl)cc2Cl)n1 | 0.9 | 12 | 77* | 0.2 | 19 | 13
Cc1ccc(-c2nnc(COc3cccc(-n4cnnn4)c3)o2)cc1 | 0.7 | 32 | 24 | 0.8 | 1 | 12
Cc1ccc(-c2cc(N)n(Cc3ccc(Cl)cc3)n2)cc1 | 0.4 | 62* | 83* | 0.2 | -14 | -54
CCOC(=O)N1CCN(C(=O)CSc2nc3c(cnn3-c3ccc(Cl)cc3)c(=O)[nH]2)CC1 | 0.3 | 68* | -4 | 1 | / | 3
Cc1ccc(S(=O)(=O)Nc2ccc3c(c2)OCCO3)cc1C | / | / | / | / | / | -13
COc1cccc(/C=C/C(=O)Nc2ccc3c(c2)OCCO3)c1OC | / | / | / | / | / | -40
CCOc1ccc2[nH]c(=O)c(CN(Cc3ccco3)C(CC)c3nnnn3Cc3ccccc3)cc2c1 (stereo not given) | 0.7 | 30 | 16 | 0.8 | 3 | 7
CC(Sc1ccc(Cl)cc1)C(=O)Nc1ccc(S(=O)(=O)N2CCOCC2)cc1 (stereo not given) | 0.4 | 62* | 50 | 0.5 | -21 | -10
CCCCOCCCNC(=O)c1ccc(OC)cc1 | 0.9 | 14 | 58* | 0.4 | / | 10
O=C(NC1CCCCC1)C12CC3CC(C1)CC(n1cncn1)(C3)C2 | 1 | 0 | -5 | 1.1 | -42 | -23
